Measured values reported in PubChem BioAssay AID1159580 (chemical genetic matrix, 2015).
Values joined by “and” are separate entries in the source; they are usually repeats but may differ in a detail not shown here. Identical values can stand only once. Among all 5,500 compounds or so, about 2,000 (36%) were called active. Another 18% or so got no clear call; they are omitted. Cut-off read from the data, not from the text of the source: active = normalized growth mostly below about 0.91 (no sharp cut-off); inconclusive = no clear call, values can overlap the other calls; inactive = mostly above about 0.92. The list shows a part of the results.

Experiment: chemical genetic growth profiling, strain panel (AID 1159580);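 note: tested at 20 µM; growth read once vehicle control cultures reached saturation at 30 °C; 1 = growth at the plate median or of vehicle wells; lower values mean less growth of the strain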
Conditions: S. cerevisiae deletion strains, growth OD

Measured: normalized growth

S=P(N1CC1)(N1CC1)N1CC1
inactive: locus YAL013W, strain DEP1, stronger effect = lower value 1.01 | locus YAL021C, strain ccr4, stronger effect = lower value 1 | locus YAL026C, strain drs2, stronger effect = lower value 1.01 | locus YAL030W, strain snc1, stronger effect = lower value 0.996 | locus YBL061C, strain skt5, stronger effect = lower value 1.01 | locus YBR009C, strain hhf1, stronger effect = lower value 1.01 | locus YBR021W, strain FUR4, stronger effect = lower value 0.946 | locus YBR023C, strain chs3, stronger effect = lower value 1.02 | locus YBR171W, strain sec66, stronger effect = lower value 1.01 | locus YBR229C, strain ROT2, stronger effect = lower value 1.01 | locus YBR231C, strain swc5, stronger effect = lower value 1.01 | locus YBR279W, strain paf1, stronger effect = lower value 0.999 | locus YCL011C, strain gbp2, stronger effect = lower value 1.01 | locus YCL016C, strain dcc1, stronger effect = lower value 0.999 | locus YCL029C, strain bik1, stronger effect = lower value 1.01 | locus YCL061C, strain MRC1, stronger effect = lower value 1 | locus YCL069W, strain vba3, stronger effect = lower value 1.01 | locus YCR088W, strain abp1, stronger effect = lower value 1.02 | locus YDL005C, strain med2, stronger effect = lower value 1.01 | locus YDL035C, strain GPR1, stronger effect = lower value 1.02 | locus YDL040C, strain nat1, stronger effect = lower value 1.01 | locus YDL074C, strain BRE1, stronger effect = lower value 1.01 | locus YDL101C, strain DUN1, stronger effect = lower value 1.01 | locus YDL134C, strain PPH21, stronger effect = lower value 1 | locus YDL192W, strain arf1, stronger effect = lower value 0.995 | locus YDR001C, strain nth1, stronger effect = lower value 1.01 | locus YDR069C, strain doa4, stronger effect = lower value 0.997 | locus YDR101C, strain arx1, stronger effect = lower value 0.997 | locus YDR137W, strain rgp1, stronger effect = lower value 1.02 | locus YDR150W, strain NUM1, stronger effect = lower value 1 | locus YDR159W, strain sac3, stronger effect = lower value 1 | locus YDR162C, strain NBP2, stronger effect = lower value 1.01 | locus YDR195W, strain ref2 0.971 | locus YDR297W, strain sur2, stronger effect = lower value 1 | locus YDR318W, strain mcm21, stronger effect = lower value 1.01 | locus YDR334W, strain swr1, stronger effect = lower value 1.01 | locus YDR335W, strain msn5, stronger effect = lower value 1 | locus YDR388W, stronger effect = lower value 1.01 | locus YDR392W, strain spt3, stronger effect = lower value 1.03 | locus YDR502C, strain sam2, stronger effect = lower value 0.996 | locus YEL003W, strain gim4, stronger effect = lower value 1 | locus YEL037C, strain rad23, stronger effect = lower value 1 | locus YEL061C, strain CIN8 (second series), stronger effect = lower value 1 | locus YEL061C, strain CIN8, stronger effect = lower value 1.01 | locus YER015W, strain faa2, stronger effect = lower value 1 | locus YER016W, strain bim1, stronger effect = lower value 1 | locus YER110C, stronger effect = lower value 1.01 | locus YER111C, strain swi4, stronger effect = lower value 0.99 | locus YER155C, strain BEM2 (second series), stronger effect = lower value 1.03 | locus YER155C, strain BEM2, stronger effect = lower value 1 | locus YER167W, strain BCK2, stronger effect = lower value 1.01 | locus YFR010W, strain ubp6, stronger effect = lower value 1.01 | locus YGL078C, strain dbp3, stronger effect = lower value 0.999 | locus YGL086W, strain mad1, stronger effect = lower value 1 | locus YGL167C, strain pmr1, stronger effect = lower value 1.01 | locus YGL173C, strain kem1, stronger effect = lower value 1.02 | locus YGL227W, strain vid30, stronger effect = lower value 1.01 | locus YGL240W, strain doc1, stronger effect = lower value 1.01 | locus YGL248W, strain PDE1, stronger effect = lower value 1.01 | locus YGL253W, strain hxk2, stronger effect = lower value 1.02 | locus YGR078C, strain PAC10, stronger effect = lower value 1.01 | locus YGR135W, strain pre9, stronger effect = lower value 0.996 | locus YGR229C, strain SMI1, stronger effect = lower value 0.971 | locus YGR252W, strain gcn5, stronger effect = lower value 0.985 | locus YHR013C, strain ard1, stronger effect = lower value 0.997 | locus YHR027C, strain rpn1, stronger effect = lower value 0.997 | locus YHR030C, strain SLT2, stronger effect = lower value 1.01 and 0.994 | locus YHR079C, strain IRE1 (second series), stronger effect = lower value 1 | locus YHR079C, strain IRE1, stronger effect = lower value 0.985 | locus YHR094C, strain hxt1, stronger effect = lower value 1 | locus YHR129C, strain ARP1, stronger effect = lower value 1.03 | locus YHR142W, strain chs7, stronger effect = lower value 1 | locus YHR200W, strain rpn10, stronger effect = lower value 0.997 | locus YIL066C, strain RNR3, stronger effect = lower value 1.02 | locus YIL073C, strain SPO22, stronger effect = lower value 0.993 | locus YIL125W, strain kgd1, stronger effect = lower value 1.01 | locus YIR030C, strain dcg1, stronger effect = lower value 1.02 | locus YJL092W, strain hpr5, stronger effect = lower value 1 | locus YJL095W, strain BCK1 (second series), stronger effect = lower value 1.01 | locus YJL095W, strain BCK1, stronger effect = lower value 1.02 and 1.01 | locus YJL115W, strain asf1, stronger effect = lower value 1.01 | locus YJL129C, strain trk1, stronger effect = lower value 1.02 | locus YJL134W, strain LCB3, stronger effect = lower value 1.01 | locus YJL154C, strain vps35, stronger effect = lower value 1.01 | locus YJL164C, strain tpk1, stronger effect = lower value 1.01 | locus YJL166W, strain qcr8, stronger effect = lower value 1.01 | locus YJL168C, strain set2, stronger effect = lower value 0.999 | locus YJL187C, strain SWE1 (second series), stronger effect = lower value 1.01 | locus YJR043C, strain POL32, stronger effect = lower value 1 | locus YJR066W, strain TOR1, stronger effect = lower value 0.976 | locus YJR075W, strain HOC1, stronger effect = lower value 1.01
